Measured values as given in PubChem BioAssay (Tox21).
“And” between values parts separate entries of the source, which are not always exact repeats. Identical values can stand only once. Results filed as inconclusive are left out. Some compounds were tested as several samples or in several runs, with calls that do not always agree. The source made the active and inactive calls. Unless noted, calls come from the whole dose curve; as a rule, active = well fitted curve in the direction sought with a large enough effect in the repeat runs; inconclusive = weak or mixed curves; inactive = no such curve, though single readings can be large; an effect the other way counts as inactive or inconclusive.

Assays:
[1] = qHTS assay to test for compound auto fluorescence at 535 nm (green) in HEK293 cells (AID 720680)
[2] = qHTS assay to test for compound auto fluorescence at 460 nm (blue) in HEK293 cell free culture (AID 720681)
Summary of the method: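 Blue fluorescence (Ex 405/Em 460 nm, triamterene-equivalent) was read immediately after pin transfer of compound or DMSO into medium (DMEM, 10% FBS) without cells.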

[3] = qHTS assay to test for compound auto fluorescence at 535 nm (green) in HEK293 cell free culture (AID 720682)
Summary of the method: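 Measurement is a direct plate read of green fluorescence (485 nm in, 535 nm out) after compound addition to serum-supplemented DMEM lacking cells, with fluorescein used to express intensities.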

[4] = qHTS assay to test for compound auto fluorescence at 590 nm (red) in HEK293 cell free culture (AID 720683)
Summary of the method: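 Red-channel autofluorescence of compounds in culture medium (DMEM, 10% FBS), no cells, measured at 540/590 nm. Rose Bengal sodium is the reference fluorophore for equivalence.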

[5] = qHTS assay to test for compound auto fluorescence at 590 nm (red) in HepG2 cell free culture (AID 720684)
Summary of the method: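 Steps: dispense MEM/10% FBS medium, no cells; pin compound or DMSO vehicle; read red channel, Ex/Em 540/590 nm. Output given as Rose Bengal sodium equivalents.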

[6] = qHTS assay to test for compound auto fluorescence at 460 nm (blue) in HepG2 cell free culture (AID 720685)
Summary of the method: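 Compound (23 nL) or DMSO pinned into cell-free MEM with 10% FBS; blue fluorescence read at 405/460 nm excitation/emission, expressed as auto-fluorescence equivalency to triamterene.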

[7] = qHTS assay to test for compound auto fluorescence at 535 nm (green) in HepG2 cell free culture (AID 720686)
[8] = qHTS assay to test for compound auto fluorescence at 460 nm (blue) in HepG2 cells (AID 720687)
Summary of the method: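 Blue-channel autofluorescence (Ex/Em 405/460 nm, triamterene-equivalent) was measured after 1 hr compound exposure at 37 C, 5% CO2. Cells were HepG2, plated overnight at 37 C in MEM plus 10% FBS.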

[9] = target: Glucocorticoid receptor (Homo sapiens) (UniProt P04150); test: qHTS assay to identify small molecule agonists of the glucocorticoid receptor (GR) signaling pathway (AID 720691; active = well fitted activation curve with a large enough effect in the signal ratio in the repeat runs, not every such curve was filed as active; the % refers to the signal ratio)
Glucocorticoid receptor (Homo sapiens), sequence (P04150 whole entry, looked up): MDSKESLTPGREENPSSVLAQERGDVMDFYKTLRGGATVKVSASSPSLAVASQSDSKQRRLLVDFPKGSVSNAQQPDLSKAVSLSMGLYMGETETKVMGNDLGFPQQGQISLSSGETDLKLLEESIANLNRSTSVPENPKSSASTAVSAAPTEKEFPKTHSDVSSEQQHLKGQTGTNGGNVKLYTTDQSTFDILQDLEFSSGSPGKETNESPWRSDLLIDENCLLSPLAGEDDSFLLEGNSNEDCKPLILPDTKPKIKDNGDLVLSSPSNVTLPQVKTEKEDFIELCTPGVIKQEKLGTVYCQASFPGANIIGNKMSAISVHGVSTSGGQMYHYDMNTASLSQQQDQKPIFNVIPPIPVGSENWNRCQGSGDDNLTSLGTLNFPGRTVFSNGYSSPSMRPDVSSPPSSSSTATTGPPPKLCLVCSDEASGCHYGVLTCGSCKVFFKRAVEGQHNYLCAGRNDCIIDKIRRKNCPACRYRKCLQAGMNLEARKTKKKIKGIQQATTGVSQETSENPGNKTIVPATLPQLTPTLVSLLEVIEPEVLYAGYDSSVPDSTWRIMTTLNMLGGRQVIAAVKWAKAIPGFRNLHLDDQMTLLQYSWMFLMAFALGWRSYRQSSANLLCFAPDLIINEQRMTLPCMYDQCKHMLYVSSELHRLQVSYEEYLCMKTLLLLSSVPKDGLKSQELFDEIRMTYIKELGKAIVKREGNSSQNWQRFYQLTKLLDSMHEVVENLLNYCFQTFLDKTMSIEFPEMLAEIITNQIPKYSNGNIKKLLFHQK
Summary of the method: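 GR-bla HeLa cells (beta-lactamase reporter under glucocorticoid response element) were plated 4 h at 37 C/5% CO2, given compounds in DMSO, and incubated 18 h at 37 C. LiveBLAzer B/G FRET substrate was added for 2 h at room temperature, then fluorescence intensity read.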

[10] = target: Glucocorticoid receptor (Homo sapiens) (UniProt P04150); test: qHTS assay to identify small molecule antagonists of the glucocorticoid receptor (GR) signaling pathway (AID 720692; active = well fitted inhibition curve with a large enough effect in the signal ratio in the repeat runs, not every such curve was filed as active; the % refers to the signal ratio)
Summary of the method: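 GR-bla HeLa cells (beta-lactamase reporter under glucocorticoid response element) were pre-plated 4 h at 37 C, treated with compounds plus 5 nM dexamethasone (final) for 18 h, then read by LiveBLAzer B/G FRET fluorescence after 2 h.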

[11] = qHTS assay to identify small molecule antagonists of the glucocorticoid receptor (GR) signaling pathway - cell viability counter screen (AID 720693); note: nearly all actives have a fitted effect of over 55% in size
[12] = qHTS assay for identifying genotoxic compounds that show differential cytotoxicity against isogenic chicken DT40 cell lines with known DNA damage response pathways - wild type cell line (AID 743012); note: nearly all actives have a fitted effect of over 60% in size; note: potency is the fitted concentration of half-maximal effect
Summary of the method: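 Parental DNA repair-proficient DT40 cells, 300 per well, were pre-incubated ~0.5 h at 37 C/5% CO2, pin-dosed with compounds in DMSO, then incubated 40 h. Viability was read as CellTiter-Glo luminescence after 30 min at room temperature.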

[13] = qHTS assay for identifying genotoxic compounds that show differential cytotoxicity against isogenic chicken DT40 cell lines with known DNA damage response pathways - Rev3 mutant cell line (AID 743014); note: nearly all actives have a fitted effect of over 55% in size
[14] = qHTS assay for identifying genotoxic compounds that show differential cytotoxicity against isogenic chicken DT40 cell lines with known DNA damage response pathways - Rad54/Ku70 mutant cell line (AID 743015); note: nearly all actives have a fitted effect of over 60% in size; note: potency is the fitted concentration of half-maximal effect
[15] = qHTS assay to identify small molecule antagonists of the androgen receptor (AR) signaling pathway - cell viability counter screen (AID 743033; note: nearly all actives have a fitted effect of over 45% in size)
[16] = qHTS assay to identify small molecule antagonists of the androgen receptor (AR) signaling pathway using the MDA cell line - cell viability counter screen (AID 743041; note: nearly all actives have a fitted effect of over 45% in size)
Summary of the method: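 Cells were plated at 3,000 per well and left 5 h. Compounds in DMSO were then pinned in, followed by R1881. After 16 h at 37C, CellTiter-Fluor fluorescence gave viability.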

[17] = target: Androgen receptor (Homo sapiens) (UniProt P10275); test: qHTS assay to identify small molecule antagonists of the androgen receptor (AR) signaling pathway (AID 743035; active = well fitted inhibition curve with a large enough effect in the signal ratio in the repeat runs, not every such curve was filed as active; the % refers to the signal ratio)
Androgen receptor (Homo sapiens), sequence (P10275 whole entry, looked up): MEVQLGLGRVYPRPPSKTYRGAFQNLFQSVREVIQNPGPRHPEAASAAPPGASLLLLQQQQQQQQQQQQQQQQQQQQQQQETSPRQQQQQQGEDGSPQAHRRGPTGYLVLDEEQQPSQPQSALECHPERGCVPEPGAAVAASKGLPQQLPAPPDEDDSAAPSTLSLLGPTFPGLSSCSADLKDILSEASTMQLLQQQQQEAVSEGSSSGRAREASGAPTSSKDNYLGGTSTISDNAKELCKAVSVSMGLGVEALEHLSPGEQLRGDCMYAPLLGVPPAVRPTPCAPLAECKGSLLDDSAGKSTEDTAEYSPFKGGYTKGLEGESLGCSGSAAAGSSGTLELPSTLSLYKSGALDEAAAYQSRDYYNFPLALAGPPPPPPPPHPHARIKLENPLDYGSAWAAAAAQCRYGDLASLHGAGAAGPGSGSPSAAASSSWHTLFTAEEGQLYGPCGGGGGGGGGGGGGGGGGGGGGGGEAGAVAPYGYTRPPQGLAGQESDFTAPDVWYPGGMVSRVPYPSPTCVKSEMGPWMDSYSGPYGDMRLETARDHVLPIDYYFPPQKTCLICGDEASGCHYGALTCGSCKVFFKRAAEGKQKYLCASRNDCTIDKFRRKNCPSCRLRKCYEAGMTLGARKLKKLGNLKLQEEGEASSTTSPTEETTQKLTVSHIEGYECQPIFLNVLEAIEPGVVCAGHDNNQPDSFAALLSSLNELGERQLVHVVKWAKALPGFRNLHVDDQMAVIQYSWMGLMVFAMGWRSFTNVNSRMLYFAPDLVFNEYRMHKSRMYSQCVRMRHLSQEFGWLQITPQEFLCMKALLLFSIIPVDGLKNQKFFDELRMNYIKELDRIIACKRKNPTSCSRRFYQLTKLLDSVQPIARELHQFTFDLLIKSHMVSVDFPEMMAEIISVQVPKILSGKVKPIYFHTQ
Summary of the method: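 HEK293 cells stably carrying a UAS-driven beta-lactamase reporter (AR-UAS-bla GripTite) were plated for 4 h at 37C, then given compound and the agonist R1881 and incubated 16 h. Reporter activity was read by LiveBLAzer B/G FRET fluorescence after 2 h at room temperature.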

[18] = target: Androgen receptor (Homo sapiens) (UniProt P10275); test: qHTS assay to identify small molecule agonists of the androgen receptor (AR) signaling pathway (AID 743036; active = well fitted activation curve with a large enough effect in the signal ratio in the repeat runs, with a control signal flat, not every such curve was filed as active; the % refers to the signal ratio)
Summary of the method: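 Beta-lactamase under UAS control, stably integrated in HEK293 GripTite cells, reports receptor activation. After 16 h compound treatment, cells received FRET substrate for 2 h at room temperature before fluorescence reading.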

[19] = target: Androgen receptor (Homo sapiens) (UniProt P10275); test: qHTS assay to identify small molecule agonists of the androgen receptor (AR) signaling pathway using the MDA cell line (AID 743040; note: nearly all actives have a fitted effect of over 20% in size)
Summary of the method: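 Cells plated, 5 h at 37C/0% CO2; compound or DMSO pinned; 16 h at 37C; ONE-Glo added; luminescence measured after 30 min at room temperature. Reporter line: MDA-kb2 with MMTV-luciferase responsive to AR and GR.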

[20] = target: Androgen receptor (Homo sapiens) (UniProt P10275); test: qHTS assay to identify small molecule antagonists of the androgen receptor (AR) signaling pathway using the MDA cell line (AID 743042; note: nearly all actives have a fitted effect of over 55% in size)
Summary of the method: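 Antagonist mode: compounds plus R1881 agonist added to MDA-kb2 AR-luc cells, incubated 16 h at 37C. Luciferase reporter luminescence quantified, with multiplexed CellTiter-Fluor readout for cell viability.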
% is set by controls: 0 for no effect and ±100 for the full control effect.

CCCC(=O)C(C)=O
inactive: outcome [1] | outcome [2] | outcome [3] | outcome [4] | outcome [5] | outcome [6] | outcome [7] | outcome [8] | Potency [9] | outcome [10] | outcome [11] | Potency [12] | Potency [13] | Potency [14] | Potency [15] | Potency [16]

Cc1ccc2c(c1)OCC(=O)CO2
inactive: outcome [1] | outcome [2] | outcome [3] | outcome [4] | outcome [5] | outcome [6] | outcome [7] | outcome [8] | Potency [9] | outcome [10] | outcome [11] | Potency [12] | Potency [13] | Potency [15] | Potency [16]

FC(F)(F)c1ccccc1-n1ccnc1
inactive: outcome [1] | outcome [2] | outcome [3] | outcome [4] | outcome [5] | outcome [6] | outcome [7] | outcome [8] | Potency [9] | outcome [10] | outcome [11] | Potency [12] | Potency [13] | Potency [14] | Potency [16]

CCOCCOCCOCC
inactive: outcome [1] | outcome [2] | outcome [3] | outcome [4] | outcome [5] | outcome [6] | outcome [7] | outcome [8] | Potency [9] | outcome [10] | outcome [11] | Potency [12] | Potency [13] | Potency [15] | Potency [16]

CC(=C(CCOC(=O)C(C)C)SSC(CCOC(=O)C(C)C)=C(C)N(C=O)Cc1cnc(C)nc1N)N(C=O)Cc1cnc(C)nc1N
inactive: outcome [1] | outcome [2] | outcome [3] | outcome [4] | outcome [5] | outcome [6] | outcome [7] | outcome [8] | Potency [9] | outcome [10] | outcome [11] | Potency [12] | Potency [14] | Potency [15] | Potency [16]

CC(C)=CCOC(=O)c1ccccc1
inactive: outcome [1] | outcome [2] | outcome [3] | outcome [4] | outcome [5] | outcome [6] | outcome [7] | outcome [8] | Potency [9] | outcome [10] | outcome [11] | Potency [12] | Potency [13] | Potency [15] | Potency [16]

O=C1c2cccc3c2[C@H](CCC3)CN1[C@@H]1CN2CCC1CC2
active: Potency [12] 11.9 µM | Potency [14] 23.7 µM
inactive: outcome [1] | outcome [2] | outcome [3] | outcome [4] | outcome [5] | outcome [6] | outcome [7] | outcome [8] | Potency [9] | outcome [10] | outcome [11]

CC(=O)CCCCn1c(=O)c2c(ncn2C)n(C)c1=O
inactive: fluorescence, % of fluorescein [1] 0.0863% [at 18.6 µM] | fluorescence, % of fluorescent control [2] 0.0365% [at 18.6 µM] | activity change [3] 0.0172% [at 18.6 µM] | fluorescence, % of fluorescent control [4] 0.153% [at 18.6 µM] | fluorescence, % of Rose Bengal [5] -0.221% [at 18.6 µM] | fluorescence, % of fluorescent control [6] 0.0657% [at 18.6 µM] | fluorescence, % of fluorescein control [7] -0.0364% [at 18.6 µM] | fluorescence, % of fluorescent control [8] 0.0705% [at 18.6 µM] | Potency [9] | outcome [10] | outcome [11] | Potency [12] | Potency [13] | Potency [16]

Cc1ccc(S(=O)(=O)O)c(C)c1
inactive: outcome [1] | outcome [2] | outcome [3] | outcome [4] | outcome [5] | outcome [6] | outcome [7] | outcome [8] | Potency [9] | outcome [10] | outcome [11] | Potency [12] | Potency [13] | Potency [14] | Potency [15] | Potency [16]

CC(C)c1ccc2cc(C(C)C)ccc2c1
inactive: outcome [1] | outcome [2] | outcome [3] | outcome [4] | outcome [5] | outcome [6] | outcome [7] | outcome [8] | Potency [9] | outcome [10] | outcome [11] | Potency [12] | Potency [13] | Potency [14] | Potency [15] | Potency [17] | outcome [18] | outcome [19] | Potency [16] | Potency [20]

CC(C)NCC(O)COc1ccc(COCCOC(C)C)cc1 (centres undefined)
inactive: outcome [1] | outcome [2] | outcome [3] | outcome [4] | outcome [5] | outcome [6] | outcome [7] | outcome [8] | Potency [9] | outcome [10] | outcome [11] | Potency [12] | Potency [13] | Potency [15] | Potency [17] | outcome [18] | outcome [19] | Potency [16] | Potency [20]
inactive and 26.6 µM (active): Potency [14]

CCCCOC(=O)c1ccccc1
inactive: outcome [1] | outcome [2] | outcome [3] | outcome [4] | outcome [5] | outcome [6] | outcome [7] | outcome [8] | Potency [9] | outcome [10] | outcome [11] | Potency [12] | Potency [14] | Potency [15] | Potency [17] | outcome [19] | Potency [16] | Potency [20]

O=C(O)Cc1cn(-c2ccccc2)nc1-c1ccc(Cl)cc1
inactive: outcome [1] | outcome [2] | outcome [3] | outcome [4] | outcome [5] | outcome [6] | outcome [7] | outcome [8] | Potency [9] | outcome [10] | outcome [11] | Potency [12] | Potency [13] | Potency [14] | Potency [15] | Potency [16]

C=Cc1ccccn1
inactive: outcome [1] | outcome [2] | outcome [3] | outcome [4] | outcome [5] | outcome [6] | outcome [7] | outcome [8] | Potency [9] | outcome [10] | outcome [11] | Potency [12] | Potency [13] | Potency [15] | Potency [16]

C[Si](C)=O
inactive: fluorescence, % of fluorescein [1] 0.04% [at 9.17 µM] | fluorescence, % of fluorescent control [2] -0.225% [at 9.17 µM] | activity change [3] -0.0646% [at 9.17 µM] | fluorescence, % of fluorescent control [4] -0.414% [at 9.17 µM] | fluorescence, % of Rose Bengal [5] -0.0951% [at 9.17 µM] | fluorescence, % of fluorescent control [6] -0.0659% [at 9.17 µM] | fluorescence, % of fluorescein control [7] 0.113% [at 9.17 µM] | fluorescence, % of fluorescent control [8] -0.132% [at 9.17 µM] | activation [9] 1.09% [at 6.9 µM] | activity change, negative = inhibition [10] 3.35% [at 7.04 µM] | viability change, negative = cytotoxic [11] -9.5% [at 7.04 µM] | activity change, negative = cytotoxicity [12] 12.9% [at 8.52 µM] | activity, negative = cytotoxicity [13] -9.66% [at 8.53 µM] | activity change, negative = cytotoxicity [14] 1.94% [at 8.55 µM] | activity change, negative = cytotoxicity [15] 2.74% [at 7.04 µM] | viability change, negative = cytotoxic [16] -9.84% [at 8.47 µM]

O=C(OCC1(COC(=O)c2cccnc2)CCCC(COC(=O)c2cccnc2)(COC(=O)c2cccnc2)C1O)c1cccnc1
inactive: outcome [1] | outcome [2] | outcome [3] | outcome [4] | outcome [5] | outcome [6] | outcome [7] | outcome [8] | Potency [9] | outcome [10] | outcome [11] | Potency [12] | Potency [13] | Potency [15] | Potency [16]
